# Only some compounds are listed: those with a hit (about 5.7% of all), similar ones and a draw of the others.
# AHR activator – AHR activators, primary screen, cell-based, luminescence, luciferase reporter, human; 320,000 compounds, 2.5% hits; AID 2796, 2010; AHR-responsive luciferase reporter cells; activation, % at 5 µM; Aryl hydrocarbon receptor (Homo sapiens), P35869; in the data active means activation above about 47%;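 further: 0% = vehicle wells and 100% = reference agonist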
# hcDAF12 agonist – H. contortus DAF-12 nuclear receptor activators, primary screen, cell-based, luminescence, HEK293, lit1-tk-luc reporter. HEK293 hcDAF-12 lit1-tk-luc reporter; 0% DMSO, 100% Δ7-dafachronic acid. activation, % at 6.8 µM. 370,000 compounds, 1.4% hits. AID 652067, 2013;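 active means activation above the mean of all tested compounds plus 3 SD, cut at about 5.5% in these data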;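 further: 100% = response to 3 µM Δ7-dafachronic acid high control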
# hgDAF12 agonist – H. glycines DAF-12 receptor agonists, primary screen, cell-based, luminescence, HEK293, GAL4 fusion, UAS-luciferase; Nuclear hormone receptor DAF-12 (Heterodera glycines), GAL4 fusion; HEK293 GAL4-hgDAF12 UAS-luciferase reporter, agonist luminescence; normalized to butyrate control; activation, % at 6.8 µM; 370,000 compounds, 1.8% hits;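 active means activation above a cutoff set at the mean of all screened compounds plus 3 SD, cut at about 10% in these data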;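 further: 0% = DMSO wells and 100% = sodium butyrate wells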
# DAX1 inh-1 – DAX1 (NR0B1) inhibitors on StAR promoter, primary screen, cell-based, luminescence, SF-1 (NR5A1), full-length DAX-1; HEK293T StAR-luciferase reporter, SF-1/DAX-1 repression relief; inhibition, % at 6.8 µM; 370,000 compounds, 1.1% hits;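 active means inhibition above the mean over all tested compounds plus 3 SD, cut at about 3.6% in these data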;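 further: 0% = DAX-1 cells with DMSO and 100% = cells lacking DAX-1 with DMSO; higher inhibition means more luminescence from relief of DAX-1 repression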
# ssDAF12 agonist – S. stercoralis DAF-12 nuclear receptor activators, primary screen, cell-based, luminescence, HEK293, GRIP1 co-expression, lit1-tk-luc; Nuclear hormone receptor DAF-12 (Strongyloides stercoralis); HEK293 ssDAF-12/GRIP1 lit1-tk-luc reporter; % of 3 µM dafachronic acid response; activation, % at 6.8 µM; 370,000 compounds, 1% hits; AID 652126, 2013;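 active means activation above the mean over all tested compounds plus 3 SD, cut at about 0.9% in these data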;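 further: 0% = DMSO-only wells and 100% = 3 µM delta7-dafachronic acid wells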
# DAX1 inh-2 – DAX1 (NR0B1) inhibitors, primary screen, cell-based, HEK293, Gal4-DAX1, luciferase luminescence; Nuclear receptor subfamily 0 group B member 1 (Homo sapiens), P51843; AID 504766, 2011; inhibition, % at 6.75 µM; HEK293 Gal4-DAX1 luciferase reporter; 340,000 compounds, 0.99% hits;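 active means inhibition above the mean over all tested compounds plus 3 SD, cut at about 4.2% in these data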;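 further: 0% = DAX1-transfected cells with DMSO and 100% = empty-vector control cells with DMSO; inhibition shows as a rise in luminescence from relieved DAX1 repression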
# Target sequence (P51843 207-470 limits assumed): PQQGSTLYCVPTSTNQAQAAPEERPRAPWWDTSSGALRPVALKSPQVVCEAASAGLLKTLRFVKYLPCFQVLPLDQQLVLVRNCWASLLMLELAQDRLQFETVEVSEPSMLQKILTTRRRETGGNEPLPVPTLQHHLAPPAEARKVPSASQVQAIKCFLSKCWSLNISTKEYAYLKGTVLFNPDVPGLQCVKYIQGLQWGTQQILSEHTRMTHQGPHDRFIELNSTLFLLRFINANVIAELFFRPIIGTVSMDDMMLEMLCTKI
# DAX1 conf – DAX1 (NR0B1) inhibitors relieving SF-1 repression, confirmation, cell-based, luminescence, HEK293T, full-length DAX-1, SF-1 activated StAR promoter. 2,400 compounds, 87% hits. shares compounds with DAX1 inh-1. inhibition, % at 6.8 µM. AID 652134, 2013. HEK293T StAR-promoter luciferase reporter, SF-1/DAX-1 repression;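 active means inhibition above the average of every tested compound plus 3 SD, cut at about 3.8% in these data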;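 further: 0% = DAX-1 cells with DMSO and 100% = no DAX-1 control cells with DMSO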
# SF1 AF2mut Luc – StAR reporter signal changes without DAX1, counter-screen for DAX1 inhibitor project, cell-based, luminescence, AF-2 mutant SF-1, transactivation | shares compounds with DAX1 inh-1 | HEK293 StAR-luciferase, SF-1 AF2 mutant | inhibition, % at 6.8 µM | 2,400 compounds, 78% hits | AID 652136, 2013;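 active means inhibition above the mean of all tested compounds plus 3 SD, cut at about 3% in these data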;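 further: 0% = DAX-1 transfected cells with DMSO and 100% = cells without DAX-1 with DMSO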
# LXR ag – LXR agonists, Gal4 luciferase reporter, confirmation, counter-screen for hcDAF-12 agonist project, cell-based, luminescence, HEK293, H. contortus campaign | HEK293 Gal4-LXR tk-luc reporter, 24 h; normalized: DMSO 0%, positive control 100% | activation, % at 6.8 µM | shares compounds with hcDAF12 agonist | 3,400 tested, under 10 active;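 active means mean percent activation of the reporter above a cutoff set as the average over tested compounds plus their standard deviation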
# Target sequence (P55055 whole entry, looked up, the tested form may be a part): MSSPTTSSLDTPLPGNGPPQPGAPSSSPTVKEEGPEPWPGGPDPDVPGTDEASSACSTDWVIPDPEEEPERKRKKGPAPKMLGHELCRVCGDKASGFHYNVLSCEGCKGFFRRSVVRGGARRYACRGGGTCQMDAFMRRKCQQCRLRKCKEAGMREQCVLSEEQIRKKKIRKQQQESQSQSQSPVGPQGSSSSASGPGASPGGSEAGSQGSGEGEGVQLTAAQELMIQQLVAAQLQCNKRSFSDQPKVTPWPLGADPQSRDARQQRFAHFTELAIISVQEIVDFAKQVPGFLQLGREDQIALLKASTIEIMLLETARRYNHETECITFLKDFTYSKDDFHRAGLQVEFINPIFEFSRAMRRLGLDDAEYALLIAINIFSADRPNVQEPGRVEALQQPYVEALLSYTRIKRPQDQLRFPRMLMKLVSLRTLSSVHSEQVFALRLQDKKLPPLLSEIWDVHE
# hcDAF12 conf – H. contortus DAF-12 receptor agonists, confirmation, cell-based, luminescence, HEK293, lit1-tk-luc, triplicate | shares compounds with hcDAF12 agonist | HEK293 hcDAF-12 lit1-tk-luc reporter; % of Δ7-dafachronic acid response | activation, % at 6.8 µM | 3,400 compounds, 61% hits;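 active means mean activation across triplicate tests above the threshold derived from the earlier primary screen, cut at about 5.5% in these data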;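 further: 0% = DMSO only wells and 100% = 3 µM Δ7-dafachronic acid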
# hgDAF12 ag – H. glycines DAF-12 receptor agonists, confirmation, cell-based, luminescence, HEK293, GAL4-LBD fusion; shares compounds with hgDAF12 agonist; activation, % at 6.8 µM; HEK293 GAL4-hgDAF12 luciferase reporter, agonist mode; percent of butyrate response; 3,300 compounds, 80% hits;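 active means mean activation over triplicate wells above the hit cutoff derived from the earlier primary screen, cut at about 11% in these data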;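 further: 0% = DMSO low control and 100% = 2 mM sodium butyrate high control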
# LXR ag 2 – LXR agonists, Gal4 luciferase reporter, confirmation, counter-screen for hgDAF-12 agonist project, cell-based, luminescence, HEK293, H. glycines campaign; shares compounds with hgDAF12 agonist; 24 h; activation, % at 6.8 µM; 3,300 tested, under 10 active;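 active means mean activation of the triplicate above a set limit carried over from the primary screen, none filed active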
# * marks the source's active call; other numbers are inactive results; / = no result given.
SMILES,AHR activator,hcDAF12 agonist,hgDAF12 agonist,DAX1 inh-1,ssDAF12 agonist,DAX1 inh-2,DAX1 conf,SF1 AF2mut Luc,hgDAF12 ag,LXR ag 2,others
COc1ccc(/C=N/N=C(\N)c2nonc2N)cc1,/,12.2*,15.5*,8.7*,0.5,-2.0,14.4*,5.9*,16.1*,0.9,LXR ag=1.4;hcDAF12 conf=6.6*
Fc1ccc(Nc2ccc3ccccc3n2)c(F)c1,-3.7,9.8*,14.5*,9.7*,1.0*,-1.7,13.6*,9.4*,19.7*,1.3,LXR ag=1.8;hcDAF12 conf=9.4*
COc1ccccc1C(=O)NNC(=O)C(=O)Nc1ccc(C)cc1,17.3,3.8,2.8,0.4,0.6,0.1,/,/,/,/,
COc1cc(SC)ccc1C(=O)Nc1ccc2c(c1)OCCO2,-0.6,8.2*,13.8*,4.7*,0.8,0.2,9.2*,3.6*,16.1*,0.9,LXR ag=1.7;hcDAF12 conf=7.2*
NC(=O)c1ccccc1N/C=C/C(=O)c1ccccc1,7.3,5.2,13.3*,5.8*,0.1,1.5,11.9*,5.4*,16.0*,0.8,
O=C(OCc1nc2ccccc2s1)c1cccs1,16.4,10.1*,17.3*,5.6*,1.8*,4.9*,14.8*,6.3*,10.9*,0.4,LXR ag=1.3;hcDAF12 conf=13.1*
CCCN1C(=O)c2ccc(C(=O)Nc3nccs3)cc2C1=O,13.2,-0.6,-0.5,0.2,-1.6,-0.3,/,/,/,/,
O=C(CCC(=O)Nc1ccc(Br)cc1)N/N=C/c1ccc(O)cc1,5.2,0.1,0.5,0.2,-1.4,0.6,/,/,/,/,
CSc1ncccc1C(=O)OCC(=O)c1cc(C)n(CC2CCCO2)c1C (stereo not drawn),-2.7,2.6,7.1,1.1,-0.3,2.5,/,/,/,/,
O=C(CSc1nnc2ccc(-c3ccc(F)cc3)nn12)N1CCOCC1,0.4,-0.7,-0.4,-1.0,-0.5,0.7,/,/,/,/,
Cc1ccc(NC(=O)C(=O)NCC2CCCO2)cc1 (stereo not drawn),15.4,0.5,5.7,1.2,-0.3,0.8,/,/,/,/,
COc1ccc(/C=N/c2sc3c(c2C#N)CCN(Cc2ccccc2)C3)c(O)c1,10.2,/,/,/,/,/,/,/,/,/,
Cc1cc(O)c(C(=O)/C=C/c2cccc([N+](=O)[O-])c2)c(=O)o1,10.7,-1.3,0.6,0.2,-0.8,1.1,/,/,/,/,
Cc1cccc(NC(=O)c2ccc(N3CCCCC3)c([N+](=O)[O-])c2)n1,4.6,3.5,10.2,1.4,-0.1,0.6,/,/,/,/,
CC(=O)N1CCN(c2ccc(NCc3ccc(F)cc3)cc2)CC1,1.7,-1.2,-2.0,-1.7,-1.7,3.4,/,/,/,/,
CCCCCN(C(=O)CCc1cn(CCCCC)c2ccccc12)c1ccc(N(C)c2ccccn2)cc1,/,0.5,-0.2,0.7,-0.3,/,/,/,/,/,
CC(C)c1ccc(C2NC(=O)c3ccccc3O2)cc1 (stereo not drawn),-1.0,2.4,4.7,0.9,-0.9,0.8,/,/,/,/,
Oc1ccc(N=Nc2n[nH]c(-c3ccccc3)n2)cc1,13.3,5.5,14.6*,7.1*,0.8,0.1,14.9*,9.2*,17.3*,0.8,
O=C(NCCSc1ccccn1)c1ccc(Cl)cc1,16.0,5.2,20.9*,4.5*,0.4,1.2,10.2*,4.8*,16.3*,0.8,
Cc1nnc(SCC(=O)Nc2nsc(-c3ccc(C(C)(C)C)cc3)n2)s1,9.8,7.3*,27.0*,7.3*,0.6,4.4*,10.9*,6.0*,19.1*,0.9,LXR ag=1.4;hcDAF12 conf=6.9*
Cc1ccc(Nc2nc3ccccc3s2)cc1,24.8,9.7*,26.4*,4.7*,2.4*,2.9,14.7*,7.3*,23.9*,1.4,LXR ag=1.6;hcDAF12 conf=7.9*
COc1cc(-c2cc(C(=O)O)c3cc4ccccc4cc3n2)cc(OC)c1OC,/,-0.7,0.5,-1.1,0.1,0.6,/,/,/,/,
CC(=O)c1cccc(Nc2ccc(Br)cc2)c1,/,4.4,14.4*,9.7*,-0.6,/,11.7*,6.3*,8.8,0.5,
CCCCn1c(N)c(N(CCOC)C(=O)COC(=O)CCOc2ccc(C)cc2)c(=O)[nH]c1=O,-1.6,2.6,-0.6,0.4,-0.7,0.3,/,/,/,/,
OC[C@H]1O[C@@H](c2nc(-c3nc(-c4ccc(F)cc4)no3)cs2)[C@H](O)[C@@H]1O,/,3.9,13.3*,9.8*,0.1,/,13.4*,7.2*,16.2*,0.8,
Cc1ccc2nc(C)/c(=N\O)c(C)nc2c1,13.6,10.0*,14.6*,5.3*,0.6,-1.3,5.3*,3.2*,5.2,0.5,LXR ag=0.2;hcDAF12 conf=4.9
CN[C@H]1C[C@@H](c2ccccc2Br)N(C(C)=O)C[C@H]1CO,/,-1.2,-2.3,0.9,-1.1,/,/,/,/,/,

# Assay outcomes as filed in PubChem.
